Inhibition data for six compounds are collected here from ChEMBL document CHEMBL1961873, “Compounds: GSK PKIS; Assays: Nanosyn kinase panel” (2012).

A word on the inhibition: it is the relative decrease from the control value, in per cent.

Test [1] deals with Serine/threonine-protein kinase MARK2 (Homo sapiens) (UniProt Q7KZI7). As to conditions: at 1 µM.
For test [2], the target named is PAS domain-containing serine/threonine-protein kinase (Homo sapiens) (UniProt Q96RG2). The settings on record: at 0.1 µM.
For test [3] the target is unchanged. As to conditions: at 1 µM.
In test [4] the target is Phosphorylase b kinase gamma catalytic chain, skeletal muscle/heart isoform (Homo sapiens) (UniProt Q16816). The settings on record: at 0.1 µM.
Test [5] shares this target. The settings on record: at 1 µM.
Test [6] addresses T1, Phosphorylase b kinase gamma catalytic chain, liver/testis isoform (Homo sapiens) (UniProt P15735).
T1 sequence (whole entry): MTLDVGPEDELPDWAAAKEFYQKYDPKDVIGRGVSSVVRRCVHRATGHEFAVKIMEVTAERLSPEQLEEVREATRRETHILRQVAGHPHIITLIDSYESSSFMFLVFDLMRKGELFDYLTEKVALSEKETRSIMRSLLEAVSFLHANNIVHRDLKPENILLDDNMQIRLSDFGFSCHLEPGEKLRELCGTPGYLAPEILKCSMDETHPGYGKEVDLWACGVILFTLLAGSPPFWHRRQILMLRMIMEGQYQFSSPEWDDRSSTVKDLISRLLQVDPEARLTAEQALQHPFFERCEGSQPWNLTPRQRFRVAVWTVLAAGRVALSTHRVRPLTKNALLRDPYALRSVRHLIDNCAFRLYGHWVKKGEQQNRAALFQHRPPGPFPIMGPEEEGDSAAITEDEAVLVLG
The settings on record: at 0.1 µM.

In test [7] the target is T1, Phosphorylase b kinase gamma catalytic chain, liver/testis isoform (Homo sapiens). As to conditions: at 1 µM.
The target in test [8] is Serine/threonine-protein kinase pim-1 (Homo sapiens) (UniProt P11309). As to conditions: at 0.1 µM.
For test [9] the target is unchanged. As to conditions: at 1 µM.
Test [10] addresses Serine/threonine-protein kinase pim-2 (Homo sapiens) (UniProt Q9P1W9). As to conditions: at 0.1 µM.
For test [11] the target is unchanged. As to conditions: at 1 µM.
Test [12] deals with Serine/threonine-protein kinase pim-3 (Homo sapiens) (UniProt Q86V86). As to conditions: at 0.1 µM.
Test [13] has the same target. As to conditions: at 1 µM.
Test [14] addresses T2, MAP kinase-activated protein kinase 5 (Homo sapiens) (UniProt Q8IW41).
T2 sequence (whole entry): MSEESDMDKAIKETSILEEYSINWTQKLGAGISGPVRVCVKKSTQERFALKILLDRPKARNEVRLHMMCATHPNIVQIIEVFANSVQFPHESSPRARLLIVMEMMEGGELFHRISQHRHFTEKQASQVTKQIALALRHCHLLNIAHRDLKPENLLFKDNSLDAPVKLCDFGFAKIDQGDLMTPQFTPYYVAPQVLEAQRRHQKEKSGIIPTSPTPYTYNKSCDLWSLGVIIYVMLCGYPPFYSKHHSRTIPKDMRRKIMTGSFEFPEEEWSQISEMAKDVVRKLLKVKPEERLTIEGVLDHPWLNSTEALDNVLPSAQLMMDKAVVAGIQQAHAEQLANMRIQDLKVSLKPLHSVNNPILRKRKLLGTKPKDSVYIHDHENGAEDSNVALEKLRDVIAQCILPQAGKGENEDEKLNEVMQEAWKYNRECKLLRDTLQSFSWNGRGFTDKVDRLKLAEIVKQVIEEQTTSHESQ
The settings on record: at 0.1 µM.

Test [15] has as its target T2, MAP kinase-activated protein kinase 5 (Homo sapiens). The settings on record: at 1 µM.
The target in test [16] is Serine/threonine-protein kinase SIK1 (Homo sapiens) (UniProt P57059). The settings on record: at 0.1 µM.
Test [17] shares this target. The settings on record: at 1 µM.
Test [18] deals with Serine/threonine-protein kinase SIK2 (Homo sapiens) (UniProt Q9H0K1). As to conditions: at 0.1 µM.
Test [19] shares this target. As to conditions: at 1 µM.
In test [20] the target is T3, Serine/threonine-protein kinase TBK1 (Homo sapiens) (UniProt Q9UHD2).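 Further: values are the mean TBK1 inhibition, taken from the GSK PKIS screening data.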
T3 sequence (whole entry): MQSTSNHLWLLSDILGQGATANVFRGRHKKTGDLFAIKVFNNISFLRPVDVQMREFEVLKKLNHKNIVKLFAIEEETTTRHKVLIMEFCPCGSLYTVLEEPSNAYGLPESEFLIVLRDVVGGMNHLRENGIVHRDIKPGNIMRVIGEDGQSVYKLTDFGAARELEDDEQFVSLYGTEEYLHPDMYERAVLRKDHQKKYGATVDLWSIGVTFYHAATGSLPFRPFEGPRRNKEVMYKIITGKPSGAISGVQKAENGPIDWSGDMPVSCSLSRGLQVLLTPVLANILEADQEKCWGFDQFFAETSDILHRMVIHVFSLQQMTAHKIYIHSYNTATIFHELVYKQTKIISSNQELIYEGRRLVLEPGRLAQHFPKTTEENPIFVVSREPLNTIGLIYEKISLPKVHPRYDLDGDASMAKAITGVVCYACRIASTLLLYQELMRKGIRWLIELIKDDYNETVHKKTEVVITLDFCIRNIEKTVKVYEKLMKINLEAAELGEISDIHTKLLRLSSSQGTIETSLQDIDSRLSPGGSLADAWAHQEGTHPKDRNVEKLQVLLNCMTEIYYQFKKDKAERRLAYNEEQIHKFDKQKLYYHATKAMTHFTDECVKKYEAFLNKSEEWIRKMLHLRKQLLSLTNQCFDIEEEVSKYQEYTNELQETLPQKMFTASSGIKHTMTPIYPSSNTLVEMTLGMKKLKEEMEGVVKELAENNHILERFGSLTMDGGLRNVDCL
The settings on record: at 0.1 µM.

Chain of PAS domain-containing serine/threonine-protein kinase (Homo sapiens) (Q96RG2 whole entry, the tested form may be a part): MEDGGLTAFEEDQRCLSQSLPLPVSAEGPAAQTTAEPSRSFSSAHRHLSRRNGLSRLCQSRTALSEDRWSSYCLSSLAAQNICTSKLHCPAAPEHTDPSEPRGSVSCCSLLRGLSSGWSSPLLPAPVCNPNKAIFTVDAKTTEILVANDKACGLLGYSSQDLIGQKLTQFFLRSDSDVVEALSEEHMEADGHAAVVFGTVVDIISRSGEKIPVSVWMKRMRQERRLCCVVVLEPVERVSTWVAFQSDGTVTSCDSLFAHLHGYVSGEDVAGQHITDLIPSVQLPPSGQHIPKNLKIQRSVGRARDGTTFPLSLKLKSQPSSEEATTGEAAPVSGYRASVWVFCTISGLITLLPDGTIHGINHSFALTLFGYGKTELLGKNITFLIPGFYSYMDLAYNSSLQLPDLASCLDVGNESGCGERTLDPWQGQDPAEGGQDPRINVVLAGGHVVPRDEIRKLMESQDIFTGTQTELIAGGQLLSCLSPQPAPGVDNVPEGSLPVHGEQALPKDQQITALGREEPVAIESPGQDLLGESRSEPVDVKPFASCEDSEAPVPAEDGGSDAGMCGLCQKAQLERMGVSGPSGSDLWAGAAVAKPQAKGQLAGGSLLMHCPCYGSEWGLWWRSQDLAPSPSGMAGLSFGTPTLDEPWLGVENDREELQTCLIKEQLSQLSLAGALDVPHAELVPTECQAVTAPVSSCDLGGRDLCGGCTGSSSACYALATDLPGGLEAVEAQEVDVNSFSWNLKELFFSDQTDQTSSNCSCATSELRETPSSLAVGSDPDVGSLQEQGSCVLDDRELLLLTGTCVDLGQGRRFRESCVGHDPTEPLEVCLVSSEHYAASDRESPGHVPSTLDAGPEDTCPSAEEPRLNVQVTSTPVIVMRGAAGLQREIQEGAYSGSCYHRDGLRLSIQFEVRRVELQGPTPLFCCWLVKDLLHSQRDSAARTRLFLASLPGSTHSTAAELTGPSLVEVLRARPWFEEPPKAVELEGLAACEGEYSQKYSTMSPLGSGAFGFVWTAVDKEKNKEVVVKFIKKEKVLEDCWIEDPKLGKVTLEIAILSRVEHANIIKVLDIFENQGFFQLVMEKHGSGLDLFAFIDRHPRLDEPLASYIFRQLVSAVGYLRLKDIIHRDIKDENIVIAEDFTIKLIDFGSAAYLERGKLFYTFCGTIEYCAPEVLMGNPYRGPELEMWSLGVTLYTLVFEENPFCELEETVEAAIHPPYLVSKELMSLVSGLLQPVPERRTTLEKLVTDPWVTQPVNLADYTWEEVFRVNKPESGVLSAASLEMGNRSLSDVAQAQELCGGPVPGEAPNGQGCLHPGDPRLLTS
Chain of Serine/threonine-protein kinase SIK2 (Homo sapiens) (Q9H0K1 whole entry, looked up): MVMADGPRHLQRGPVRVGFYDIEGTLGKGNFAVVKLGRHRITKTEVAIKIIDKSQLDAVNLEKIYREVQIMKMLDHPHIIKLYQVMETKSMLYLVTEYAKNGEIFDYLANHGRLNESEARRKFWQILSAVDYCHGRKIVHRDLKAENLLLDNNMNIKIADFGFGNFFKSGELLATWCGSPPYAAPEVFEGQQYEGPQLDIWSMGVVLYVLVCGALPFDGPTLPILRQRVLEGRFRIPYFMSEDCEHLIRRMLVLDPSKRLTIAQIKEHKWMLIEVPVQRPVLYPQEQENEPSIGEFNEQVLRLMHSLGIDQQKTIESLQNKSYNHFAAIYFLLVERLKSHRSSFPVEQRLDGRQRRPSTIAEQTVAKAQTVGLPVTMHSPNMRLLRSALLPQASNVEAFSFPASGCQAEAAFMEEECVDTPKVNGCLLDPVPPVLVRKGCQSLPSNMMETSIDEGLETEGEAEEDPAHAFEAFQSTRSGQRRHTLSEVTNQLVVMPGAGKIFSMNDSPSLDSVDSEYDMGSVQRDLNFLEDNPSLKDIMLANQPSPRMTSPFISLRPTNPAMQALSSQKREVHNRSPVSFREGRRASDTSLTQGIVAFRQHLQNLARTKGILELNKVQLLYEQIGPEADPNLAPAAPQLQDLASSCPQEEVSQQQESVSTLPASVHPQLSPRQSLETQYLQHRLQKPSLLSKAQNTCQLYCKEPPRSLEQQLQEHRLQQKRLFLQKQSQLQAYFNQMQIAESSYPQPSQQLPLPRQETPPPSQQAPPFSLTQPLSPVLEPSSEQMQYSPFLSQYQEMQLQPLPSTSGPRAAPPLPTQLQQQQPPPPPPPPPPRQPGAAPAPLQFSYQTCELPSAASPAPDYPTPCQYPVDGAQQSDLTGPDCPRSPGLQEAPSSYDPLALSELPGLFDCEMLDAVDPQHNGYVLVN
Chain of Serine/threonine-protein kinase pim-2 (Homo sapiens) (Q9P1W9 whole entry, looked up): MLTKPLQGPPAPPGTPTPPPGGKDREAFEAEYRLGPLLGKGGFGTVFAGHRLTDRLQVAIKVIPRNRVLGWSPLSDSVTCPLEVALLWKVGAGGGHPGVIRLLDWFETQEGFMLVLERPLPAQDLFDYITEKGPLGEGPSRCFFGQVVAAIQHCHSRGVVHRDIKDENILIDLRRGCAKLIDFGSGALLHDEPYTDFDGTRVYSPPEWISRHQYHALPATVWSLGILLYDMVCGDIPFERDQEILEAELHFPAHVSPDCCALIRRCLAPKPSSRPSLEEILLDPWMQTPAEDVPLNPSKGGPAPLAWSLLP
Chain of Serine/threonine-protein kinase pim-1 (Homo sapiens) (P11309 whole entry, looked up): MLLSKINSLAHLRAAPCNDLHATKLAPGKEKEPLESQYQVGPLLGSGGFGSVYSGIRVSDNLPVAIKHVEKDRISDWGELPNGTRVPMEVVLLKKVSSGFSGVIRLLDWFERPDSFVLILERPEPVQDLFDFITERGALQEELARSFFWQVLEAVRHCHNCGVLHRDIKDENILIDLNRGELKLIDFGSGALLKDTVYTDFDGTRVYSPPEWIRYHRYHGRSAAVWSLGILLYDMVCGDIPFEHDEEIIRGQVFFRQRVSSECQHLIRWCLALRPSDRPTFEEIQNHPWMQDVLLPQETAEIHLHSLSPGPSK
Chain of Phosphorylase b kinase gamma catalytic chain, skeletal muscle/heart isoform (Homo sapiens) (Q16816 whole entry, looked up, canonical isoform): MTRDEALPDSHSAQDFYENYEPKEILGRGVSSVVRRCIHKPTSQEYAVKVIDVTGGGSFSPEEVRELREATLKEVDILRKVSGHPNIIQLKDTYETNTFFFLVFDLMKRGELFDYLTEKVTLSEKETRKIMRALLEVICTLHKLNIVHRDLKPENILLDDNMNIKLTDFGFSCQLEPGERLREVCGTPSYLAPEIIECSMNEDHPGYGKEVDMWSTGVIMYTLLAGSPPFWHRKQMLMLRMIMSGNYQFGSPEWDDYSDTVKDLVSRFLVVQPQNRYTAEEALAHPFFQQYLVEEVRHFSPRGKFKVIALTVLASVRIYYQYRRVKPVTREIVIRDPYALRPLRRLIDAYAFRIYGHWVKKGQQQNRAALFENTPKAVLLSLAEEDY
Chain of Serine/threonine-protein kinase SIK1 (Homo sapiens) (P57059 whole entry): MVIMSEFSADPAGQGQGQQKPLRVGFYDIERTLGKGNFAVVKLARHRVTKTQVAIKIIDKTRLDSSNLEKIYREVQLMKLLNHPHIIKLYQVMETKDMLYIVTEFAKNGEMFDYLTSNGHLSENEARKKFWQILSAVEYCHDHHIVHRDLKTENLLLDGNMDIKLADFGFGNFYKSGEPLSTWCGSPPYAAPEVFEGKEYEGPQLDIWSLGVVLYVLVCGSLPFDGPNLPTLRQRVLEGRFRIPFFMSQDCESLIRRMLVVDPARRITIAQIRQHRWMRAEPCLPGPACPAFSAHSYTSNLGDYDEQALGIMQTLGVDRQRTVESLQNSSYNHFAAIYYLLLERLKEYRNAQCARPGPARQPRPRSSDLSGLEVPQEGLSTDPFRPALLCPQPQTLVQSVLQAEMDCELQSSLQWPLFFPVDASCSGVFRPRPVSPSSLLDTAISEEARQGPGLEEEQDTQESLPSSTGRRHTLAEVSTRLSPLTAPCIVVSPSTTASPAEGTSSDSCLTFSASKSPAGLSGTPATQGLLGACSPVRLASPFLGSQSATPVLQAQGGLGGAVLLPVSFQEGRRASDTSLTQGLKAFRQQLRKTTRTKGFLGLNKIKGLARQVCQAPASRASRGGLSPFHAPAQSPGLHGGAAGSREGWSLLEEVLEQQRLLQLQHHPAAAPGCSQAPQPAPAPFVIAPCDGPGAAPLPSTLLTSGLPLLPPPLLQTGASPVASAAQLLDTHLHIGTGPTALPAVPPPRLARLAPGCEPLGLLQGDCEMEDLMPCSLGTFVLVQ

In the case of `Cc1ccc(O)cc1Nc1ccnc2ccc(S(C)(=O)=O)cc12`, the inhibition was 1.93% in test [1]; -0.05% in [2]; 4.61% in test [3]; 6.2% in [4]; 10% in test [5]; 5.57% in test [6]. Besides, the inhibition was 7.16% in test [7]; 0.95% in test [8]; 1.4% in [9]; 0.23% in test [10]; 0.8% in test [11]; 0.69% in test [12]. The inhibition in test [13] stood at 1.04%; in test [14], 2.48%; in test [15], 2.77%; in test [16] it was 47.2%; in [17] it was 89.6%; in test [18], 15.8%. The inhibition stood at 52.6% in test [19] and 2.4% in test [20].

As to `O=S(=O)(CCOCc1ccc(-c2ccc3ncnc(Nc4ccc(OCc5cccc(F)c5)c(Cl)c4)c3c2)o1)c1ccccc1`, the inhibition was 3.35% in [1]; -0.23% in test [2]; -0.13% in test [3]; 1.12% in test [4]; 5.02% in [5]; 1.75% in test [6]. For the same compound, the inhibition was -0.77% in [7]; 1.1% in test [8]; 2.1% in test [9]; 0.88% in [10]; 2.24% in [11]; 0.82% in test [12]. Further, the inhibition came out at 2.26% in test [13]; 0.61% in test [14]; 0.15% in test [15]; 3.79% in test [16]; 5.54% in test [17]; 0.88% in test [18]. Moreover, the inhibition in [19] came to 1.15%; in [20], 0.12%.

Take `CC(C)c1ccc(Nc2nccc(-c3cnn4ncccc34)n2)cc1`: the inhibition in test [1] was 1.01%; in test [2], -0.78%; in test [3] it was -0.93%; in [4] it was 2.33%; in [5], 7.97%; in test [6], 4.16%. Also, the inhibition in test [7] is 3.83%; in test [8] it was -0.71%; in test [9], 2.45%; in [10], -0.13%; in test [11], 1.73%; in test [12], 0.51%. Besides, the inhibition in test [13] came to 6.16%; in test [14] it was 0.53%; in [15] it was 1.09%; in test [16] it was 4.79%; in test [17] it was 8.55%; in [18], 2.73%. The results for the inhibition in test [19] and in test [20] were 11.3% and 1.14%, respectively.

Consider `N#Cc1cccc(Nc2nccc(-c3cnn4ncccc34)n2)c1`, for which the inhibition came to 9.5% in test [1]; 0.25% in [2]; 0.01% in test [3]; 15.8% in [4]; 58.3% in [5]; 7.04% in test [6]. The inhibition in test [7] turned out to be 22.2%; in test [8] it was 1.44%; in test [9], 12.4%; in test [10] it was 0.59%; in test [11] it was 7.85%; in test [12], 4.41%. In addition, the inhibition in [13] was found to be 34%; in test [14], 1.48%; in test [15], 4.15%; in [16], 8.01%; in [17], 15.1%; in test [18], 4.44%. Besides, the inhibition turned out to be 11.9% in test [19] and 1.58% in test [20].

Consider `NS(=O)(=O)c1ccc(NC=C2C(=O)Nc3ccc4ncsc4c32)cc1`, for which the inhibition is 46.2% in test [1]; 0.44% in test [2]; -0.6% in test [3]; 20.3% in test [4]; 66.4% in [5]; 8.94% in test [6]. Moreover, the inhibition in test [7] came out at 32.1%; in test [8], 2.48%; in test [9], 9.5%; in test [10], 1.26%; in [11], 5.46%; in [12], 2.4%. Moreover, the inhibition came out at 13.1% in test [13]; 2.33% in [14]; 13.9% in [15]; 5.99% in test [16]; 34.1% in [17]; 9.07% in test [18]. The inhibition stood at 40.7% in test [19] and 13.4% in [20].

Turning to `O=C1Nc2ccccc2/C1=C/Nc1ccc2[nH]c(=O)[nH]c2c1`, the inhibition in test [1] came out at 13.4%; in test [2] it was 12.4%; in test [3] it was 64.1%; in test [4] it was 10.5%; in [5], 42.6%; in [6] it was 7.44%. Further, the inhibition in test [7] was 21.4%; in [8] it was -0.21%; in test [9] it was 2.44%; in [10] it was 0.27%; in test [11], -0.46%; in test [12], -0.36%. For the same compound, the inhibition came to 5.21% in [13]; 1.86% in test [14]; 5% in test [15]; 3.92% in test [16]; 14.9% in test [17]; 9.13% in test [18]. Besides, the inhibition in test [19] turned out to be 17.6%; in test [20], 8.2%.
